Drawing on PubChem BioAssay (EPA / NIEHS), this text covers outcome and AC50 for 15 compounds.

Read-out in test [1]: Urokinase-type plasminogen activator receptor (uPAR), PLAUR (gene 5329)
Kind of test: BSK_BE3C_uPAR: BioMAP Diversity Plus: BE3C Assay for Urokinase-type plasminogen activator receptor (uPAR) Biomarker Activity (AID 2283039).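 Also: uPAR protein level measured by ELISA on the cells; cells exposed to compound for one day before measurement.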 As to conditions: primary human bronchial epithelial cells; actives raise or lower the signal. An outline of the steps:
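ELISA readout of uPAR on human lung primary bronchial epithelial cells, 24 h post-dosing. Bidirectional curve fit relative to DMSO vehicle baseline; gain or loss of signal both scored.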

Read-out in test [2]: Interleukin-6 (IL6), IL6 (gene 3569)
Kind of test: BSK_CASM3C_IL6: BioMAP Diversity Plus: CASM3C Assay for Interleukin-6 (IL6) Biomarker Activity for (AID 2283040). The following applies: primary human coronary artery smooth muscle cells; actives raise or lower the signal.

Read-out in test [3]: Tissue plasminogen activator (tPA), PLAT (gene 5327)
The test is described as follows: BSK_BE3C_tPA: BioMAP Diversity Plus: BE3C Assay for Tissue plasminogen activator (tPA) Biomarker Activity (AID 2283041).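 As to outcome: tPA level quantified by ELISA one day after compound addition.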 As to conditions: primary human bronchial epithelial cells; actives raise or lower the signal. In short, it runs like this:
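ELISA read-out of tPA on human primary bronchial epithelial cells, 24 h post-dosing; bidirectional fit vs DMSO negative control/baseline.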

Read-out in test [4]: Interleukin-8 (IL8), CXCL8 (gene 3576)
Kind of test: BSK_CASM3C_IL8: BioMAP Diversity Plus: CASM3C Assay for Interleukin-8 (IL8) Biomarker Activity (AID 2283042).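 Also: IL-8 protein level quantified by ELISA.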 The following applies: primary human coronary artery smooth muscle cells; actives raise or lower the signal.

Read-out in test [5]: Human Leukocyte Antigen - DR isotype (HLADR), HLA-DRA (gene 3122)
Kind of test: BSK_CASM3C_HLADR: BioMAP Diversity Plus: CASM3C Assay for Human Leukocyte Antigen - DR isotype (HLADR) Biomarker Activity (AID 2283043).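 Also: cell-surface HLA-DR protein level quantified by ELISA.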 As to conditions: primary human coronary artery smooth muscle cells; actives raise or lower the signal.

Read-out in test [6]: Macrophage colony-stimulating factor (MCSF), CSF1 (gene 1435)
Kind of test: BSK_CASM3C_MCSF: BioMAP Diversity Plus: CASM3C Assay for Macrophage colony-stimulating factor (MCSF) Biomarker Activity (AID 2283044).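 Also: M-CSF protein amount quantified by ELISA after 24 h exposure.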 The following applies: primary human coronary artery smooth muscle cells; actives raise or lower the signal.

Read-out in test [7]: Low-density lipoprotein receptor (LDLR), LDLR (gene 3949)
Kind of test: BSK_CASM3C_LDLR: BioMAP Diversity Plus: CASM3C Assay for Low-density lipoprotein receptor (LDLR) Biomarker Activity (AID 2283045).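 Also: LDLR protein level on the cell surface quantified by ELISA.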 As to conditions: primary human coronary artery smooth muscle cells; actives raise or lower the signal.

Read-out in test [8]: Monocyte Chemoattractant Protein-1 (MCP1), CCL2 (gene 6347)
The test is described as follows: BSK_CASM3C_MCP1: BioMAP Diversity Plus: CASM3C Assay for Monocyte Chemoattractant Protein-1 (MCP1) Biomarker Activity (AID 2283046).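 Also: MCP-1 level quantified by ELISA 24 h after dosing.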 As to conditions: primary human coronary artery smooth muscle cells; actives raise or lower the signal.

Test [9] can be described thus: BSK_CASM3C_Proliferation: Cell Proliferation Assessment in the BioMAP Diversity Plus: CASM3C Assay (AID 2283047).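 Also: sulforhodamine B total protein stain as relative cell number at 560 nm; sub-confluent cells exposed 48 h before staining; fitted both ways against DMSO so gain or loss of cell number.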 As to conditions: primary human coronary artery smooth muscle cells.
Read-out in test [10]: Monokine induced gamma interferon (MIG), CXCL9 (gene 4283)
The test is described as follows: BSK_CASM3C_MIG: BioMAP Diversity Plus: CASM3C Assay for Monokine induced gamma interferon (MIG) Biomarker Activity (AID 2283048).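 Also: MIG protein level measured by ELISA.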 The following applies: primary human coronary artery smooth muscle cells; actives raise or lower the signal.

The source holds several records for some structures; these can differ, active in one and inactive in another. Calls of active or inactive are those of the source. The calls were made as follows: active = hit-call score of the fitted dose curve at least 0.9, where 1 is the maximum; inactive = score below 0.9.

As a reminder, the AC50 is the concentration giving half of the maximal activity seen. For the compound `COC(=O)CSc1cc(N=c2sc(=O)n3n2CCCC3)c(F)cc1Cl`, the outcome in test [1], in test [2], in test [4], in test [5], in test [7] and in test [8] was inactive. For the same compound, in test [10], the outcome was inactive. The AC50 was 0.79 µM (active) in [3], 3.97 µM (active) in test [6] and 29.6 µM (active) in test [9].
For `N[C@@H](Cc1cc(I)c(Oc2ccc(O)c(I)c2)c(I)c1)C(=O)O`, the result in [1], in [2], in test [4], in [5], in test [6] and in test [7] was inactive. For the same compound, the result in test [8], in [9] and in [10] was inactive. Also, in [3], the AC50 was 16 µM (active).
As to `CC(C)(c1ccc(O)cc1)c1ccc(O)cc1`, the result in test [1], in test [2], in test [3], in test [4], in [5] and in [6] was inactive. Besides, the result in [7], in test [8], in test [9] and in test [10] was inactive. The AC50 in test [3] is 8.08 µM (active).
Turning to `CCCCCCC(C)OC(=O)COc1nc(F)c(Cl)c(N)c1Cl` (stereo unspecified), the outcome in [1], in test [2], in test [3] and in test [7] was inactive. Also, the AC50 in [4] is 32.9 µM (active); in test [5] it was 31.9 µM (active); in test [6] it was 30.2 µM (active); in test [8], 29.9 µM (active); in [9], 36.1 µM (active); in test [10], 31.6 µM (active).
As to `CCCCOC(=O)C(C)Oc1ccc(Oc2ccc(C(F)(F)F)cn2)cc1` (stereo unspecified), the result in test [1], in test [2], in test [3], in test [4], in [5] and in [6] was inactive. Also, the result in test [7], in [8], in [9] and in [10] was inactive.
Take `COC(=O)c1ccc(I)cc1S(=O)(=O)NC(=O)Nc1nc(C)nc(OC)n1`: the outcome in test [1], in test [2], in test [3], in [4], in test [5] and in test [6] was inactive. Moreover, the outcome in [7], in test [8], in [9] and in [10] was inactive.
Take `CCCCOC(=O)[C@@H](C)Oc1ccc(Oc2ccc(C(F)(F)F)cn2)cc1`: the result in test [1], in [2], in test [3], in [4], in test [5] and in test [6] was inactive. Further, the outcome in [7], in test [8], in test [9] and in [10] was inactive.
As for `CCOC(=O)NCCOc1ccc(Oc2ccccc2)cc1`, the result in test [1], in test [2], in test [3], in test [4], in test [5] and in test [6] was inactive. Besides, the outcome in test [7], in test [8] and in test [10] was inactive. The AC50 in test [9] is 7.68 µM (active).
Regarding `CCOC(=O)C(C)Oc1ccc(Oc2nc3ccc(Cl)cc3o2)cc1` (stereo unspecified), the outcome in test [1], in test [2], in [3], in test [4], in test [5] and in test [6] was inactive. Also, the result in test [7], in test [8], in test [9] and in [10] was inactive.
In the case of `CCOC(=O)c1ccc(O)cc1`, the result in [1], in test [2], in test [3], in [4], in test [5] and in test [6] was inactive. The result in [7], in [8], in [9] and in test [10] was inactive.
On to `CCCCC(CC)COC(=O)c1ccccc1C(=O)O` (stereo unspecified), for which the result in test [1], in test [2], in test [3], in test [4], in [5] and in [6] was inactive. Besides, the result in test [7], in test [8], in test [9] and in [10] was inactive.
Take `COC(=O)c1ccccc1S(=O)(=O)NC(=O)Nc1nc(OC(F)F)cc(OC(F)F)n1`: the outcome in [1], in test [2], in test [3], in test [4], in [5] and in [6] was inactive. Besides, the outcome in test [7], in [8], in [9] and in [10] was inactive.
In the case of `O=C(O)C1(C(=O)Nc2ccc(Cl)cc2Cl)CC1`, the result in [1], in test [2], in test [3], in [4], in [5] and in [6] was inactive. Further, the outcome in test [7], in test [8], in test [9] and in test [10] was inactive.
Consider `CCCCCOC(=O)COc1cc(N2C(=O)C3=C(CCCC3)C2=O)c(F)cc1Cl`, for which the outcome in test [1], in test [2], in test [3], in [4], in test [5] and in [7] was inactive. In [8], the result was inactive. The AC50 was 14.4 µM (active) in [6], 12.6 µM (active) in [9] and 25.5 µM (active) in test [10].
For `C=CCOC(Cn1ccnc1)c1ccc(Cl)cc1Cl` (stereo unspecified), the result in test [1], in test [2], in test [3], in test [4], in test [5] and in [6] was inactive. The result in test [7], in [8], in test [9] and in [10] was inactive.
